# Compounds with a hit are over-represented: about 12% of the library has one in this group of screens.
# JMJD2A Tudor inh: blocks the human JMJD2A Tudor domain. 4.4% of 390,000 active. O75164. Potency, µM (titrated, usually from 114 µM), for the others: at the highest dose activity change, negative = inhibition, usual class: inhibitors. AlphaScreen JMJD2A-Tudor / H3K4me3 peptide binding. AID 504339; note: % is set by controls: 0 for no effect and ±100 for the full control effect; nearly all actives have a fitted effect of over 50% in size
# BAZ2B inh: BAZ2B (human) inhibition. Q9UIF8. AlphaScreen BAZ2B-H3K14Ac peptide displacement. Potency, µM (highest dose often 114 µM), for the others: at the top dose activity change, negative = inhibition, most hits filed as inhibitors. 4.4% of 360,000 active; note: % is set by controls: 0 for no effect and ±100 for the full control effect; nearly all actives have a fitted effect of over 60% in size
#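 BAZ2B 50 nM plus b-H3(5-23)K14Ac 50 nM, PBS pH 7.4/0.01% Tween-20, 30 min RT; compound added (max 110 uM), 30 min RT; streptavidin donor/Ni-chelate acceptor beads 10 ug/mL final, 20 min dark; AlphaScreen read.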
# L3MBTL1 inh: blocks human L3MBTL1; Potency, µM (doses to about 57.1 µM), for the others: at the top dose activity, negative = inhibition, actives largely listed as inhibitors; AID 485360; AlphaScreen L3MBTL1–H3K9me1 peptide binding; 0.66% of 230,000 active; note: % is set by controls: 0 for no effect and ±100 for the full control effect; nearly all actives have a fitted effect of over 60% in size
#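 Read-out is AlphaScreen signal from streptavidin donor and nickel chelate acceptor beads (10 ug/mL final each) bridging L3MBTL1 (50 nM) and biotinylated K9-monomethylated H3(1-15) peptide (75 nM), after 30 min compound exposure at room temperature.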
# Sfp inh: Sfp phosphopantetheinyl transferase inhibition; Q9F4F7; Biochemical Sfp PPTase activity, qHTS; Potency, µM, inactives show largest response in the series, negative = inhibition, hits mostly inhibitors; 3.5% of 310,000 active;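 note: the enzyme is Sfp with the accession as filed and its product quenches rhodamine fluorescence; 0% = enzyme reaction without inhibitor and -100% = no enzyme wells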
#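 Fluorescence-quenching assay with 15 nM Sfp, 5 uM rhodamine-CoA and 12.5 uM BHQ-2-labelled ybbR peptide in pH 7.6 Hepes/MgCl2 buffer. Enzyme was pre-incubated with compound for 15 min at room temperature. Rate was taken from the 30-min fluorescence change (525/598 nm).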
# G9a block: blocks human histone lysine methyltransferase G9a | Q96KQ7 | G9a H3K9 monomethylation, AlphaScreen, 2 h | Potency, µM (top dose mostly 102 µM), inactives show at the top dose activity, negative = inhibition, hits mostly inhibitors | 8.8% of 350,000 active | AID 504332; note: % is set by controls: 0 for no effect and ±100 for the full control effect; nearly all actives have a fitted effect of over 75% in size
#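 Quantitative HTS format: methyltransferase activity on a biotin-tagged H3K9 peptide is measured by AlphaScreen, using a rabbit anti-monomethyl-H3K9 antibody with streptavidin donor and anti-IgG acceptor beads. Final levels are 20 nM enzyme, 500 nM peptide, 20 uM SAM; 2 h RT.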
# HP1b binding inh: blocks HP1-beta chromodomain binding to methylated histone tails; AlphaScreen HP1-beta / biotin-H3K9me3 peptide binding; Potency, µM (series often up to 114 µM), for inactives: at the top dose activity change, negative = inhibition, hits mostly inhibitors; P83916; 0.56% of 390,000 active; note: nearly all actives have a fitted effect of over 70% in size
#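 HP1-beta protein (50 nM final) preincubated 30 min at room temperature with biotinylated H3(1-18)K9me3 peptide (50 nM) in PBS pH 7.4, 0.01% Tween-20, then compound added for 30 min. AlphaScreen streptavidin donor/nickel chelate acceptor beads (10 ug/mL final), 30 min dark, luminescence read.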
# Active calls of the source: *; ? = inconclusive; · = no result shown; [ ] = remark or other dose. Calls come from the whole dose curve; as a rule, active = well fitted curve in the direction sought with a large enough effect; inconclusive = small, poorly fitted or top-dose-only effect, or another doubt; inactive = no such curve, though single readings can be large; an effect the other way counts as inactive or inconclusive. Potency is the fitted concentration of half-maximal effect.
SMILES,JMJD2A Tudor inh,BAZ2B inh,L3MBTL1 inh,Sfp inh,G9a block,HP1b binding inh
COc1ccc(C(=O)CCC(=O)Nc2cccnc2)cc1OC,-4%,20%,·,10%,12%,-20%
O=C1NC2(CCCCC2)C(=O)N1/N=C/c1ccc(O)cc1O,-15%[11.4 µM],?,·,-12%,4µM*,-18%
NS(=O)(=O)c1ccc(CCNC(=O)C2CCCN2S(=O)(=O)c2cccc3nsnc23)cc1 (stereo unspecified),-2%,-3%,·,8%,79µM*,30%
CCOC(=O)c1sc2ncnc(N3CCN(c4ccc(OC)cc4)CC3)c2c1C,?,?,0%,?,13µM*,?
COc1cccc(-c2nc(NCCNC(C)=O)c3ccccc3n2)c1,·,·,·,4%,5%[0.501 µM],·
COc1ccc(NC(=O)COC(=O)Cn2cnc3ccccc32)cc1,-3%,·,1%,·,·,28%
CNC(=O)[C@H]1O[C@@H](n2cnc3c(N)ncnc32)[C@H](O)[C@H]1O,·,·,·,·,3.2µM*,·
C/C(=N\Nc1ccc([N+](=O)[O-])cc1)c1cccc(N)c1,?,?,-6%,-7%,-4%,?
CCC(C(=O)O)N1C(=O)/C(=C/c2cccn2C)SC1=S (stereo unspecified),-34%,?,-4%,19%,?,-3%
CCCn1c(SCc2nc3sc(C)c(C)c3c(=O)[nH]2)nc2ccccc2c1=O,-13%,-8%,4%,-1%,50µM*,24%
COc1ccccc1-c1cc(C(=O)Nc2cccnc2Cl)no1,-8%,1%,·,19%,-12%[59 µM],30%
Cc1nn(-c2ccccc2)c2sc(C(=O)Nc3ccc(Cl)cc3Cl)cc12,-22%,3%,·,·,-65%[59 µM],9%
COc1cnc(-c2ccccn2)nc1Oc1cccc(Cl)c1,-24%,45µM*,-18%,8%,-3%[12.7 µM],32%
COc1ccc(NCc2cccn2-c2nnc(N3CCC(C)CC3)s2)c(OC)c1,28µM*,?,·,·,5.6µM*,?
COc1ccccc1CNC(=O)COC(=O)c1cc(C)oc1C,-18%,4%,·,18%,-34%,37%
Oc1c(N=Nc2ccccc2)sc2ccccc12,?,2µM*,-26%,1%,·,-24%
COc1cc(C(=O)C(=O)c2cc(OC)c(O)c(OC)c2)cc(OC)c1O,-14%,-30%,-15%,-14%,45µM*,34%
O=C(Nc1cccnc1Cl)c1ccc(=O)oc1,?,56µM*,?,?,35µM*,2%
CN(C)c1ccc(/C=C2\N=C(C(C)(C)C)OC2=O)cc1,1%,?,·,8%,45µM*,32%
CCC1=NN2C(=N)/C(=C\c3cccn3-c3ccc(Cl)cc3)C(=O)N=C2S1,-36%,?,·,0%,-9%[59 µM],-4%
N#Cc1nc(-c2ccc(Cl)cc2)oc1NCCc1ccccn1,-11%,6%,1%,10%,?,15%
O=S(=O)(c1ccccc1)N1CCN(c2nc(-c3cccnc3)nc3ccccc23)CC1,-22%,50µM*,-9%,·,3%[0.501 µM],24%
COc1ccc(Cl)cc1-c1n[nH]c(=S)n1Cc1ccccc1,-32%,-7%,5%,-1%,3.2µM*,37%
CSc1ccccc1C(=O)Nc1cccc([N+](=O)[O-])c1C,-6%,-6%,10%,2%,-49%,27%
CC(C)Cn1c(/C=C/c2ccco2)nc2ccccc21,-16%,-35%,-3%,35µM*,7.9µM*,8%
CN1C(=O)C(Cl)(Cl)C(=O)c2ccccc21,28µM*,40µM*,-13%,2.5µM*,1µM*,-14%
